# Laboratory results published in the supplement of paper PMC9942566.
# ± gives the standard deviation of the averaged measurements.
# System: Serratia marcescens K904 PosmB-luxCDABE reporter (pMQ747)
# Assay: PosmB-lux reporter fold induction (RLU/OD600 relative to no-compound control), highest over Biolog concentrations; higher = stronger Rcs reporter activation
# Details: Biolog plate: PM13; well positions: B9-12; wild type K904; 4 h
# Experimental: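 Serratia marcescens K904 (wild type) or its isogenic ΔrcsB mutant, carrying the Rcs-dependent PosmB-luxCDABE reporter plasmid pMQ747, was grown in LB at OD600 0.1 in Biolog Phenotype MicroArray plates PM11-20 for 4 h at 30-32°C. Each compound is present at 3-4 proprietary concentrations (not stated); per the Fig. S1 legend the value given is the highest fold over those wells. Three independent trials.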
row,Compound,PosmB-lux reporter fold induction
1,CCn1cc(C(=O)O)c(=O)c2cc3c(cc21)OCO3 [Oxolinic acid],2.12 ± 0.57

# Same assay, conditions: Biolog plate: PM18; well positions: G1-4; wild type K904; 4 h
row,Compound,PosmB-lux reporter fold induction
1,Oc1cc(Cl)ccc1Oc1ccc(Cl)cc1Cl [triclosan],1.45 ± 0.61
